Data from PubChem BioAssay (NCATS).
Records with an inconclusive call do not appear. Active and inactive are the calls of the source. Calls come from the whole dose curve; as a rule, active = well fitted curve in the direction sought with a large enough effect; inconclusive = small, poorly fitted or top-dose-only effect, or another doubt; inactive = no such curve, though single readings can be large; an effect the other way counts as inactive or inconclusive.

How the values were obtained:
[1] = P-glycoprotein substrates identified in KB-8-5-11 adenocarcinoma cell line, qHTS therapeutic library screen (AID 1346987); note: nearly all actives have a fitted effect of over 65% in size
In short: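 KB-8-5-11: colchicine-selected sub-line of KB-3-1 over-expressing P-gp; assay medium lacked colchicine. 72 h drug exposure at 37 degree C, CellTiter-Glo.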

[2] = tested on: Zika virus NS2B-NS3 protease (linked construct); assay: Confirmatory screen NINDS AMC qHTS for Zika virus inhibitors (AID 1347152); note: potency is the fitted concentration of half-maximal effect; nearly all actives have a fitted effect of over 70% in size
In short: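 Enzyme (1 nM, linked construct) was preincubated with compound for 15 minutes at room temperature in 10 mM Tris-HCl pH 8.0 with 0.01% Tween 20. Bz-Nle-Lys-Arg-Arg-AMC was then added to 10 microM, and AMC fluorescence was recorded immediately and after 15 minutes.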

[3] = Confirmatory screen GU Rhodamine qHTS for Zika virus inhibitors qHTS (AID 1347157); note: potency is the fitted concentration of half-maximal effect; nearly all actives have a fitted effect of over 70% in size
In short: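 Enzyme 25 nM in Tris-HCl pH 8.0 + 0.01% Tween 20; compounds up to 114 microM, 15 min RT dark; + Rhod110 substrate 1.5 microM; read t0 and 15 min; delta fluorescence → % inhibition → 4-parameter Hill fit.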

[4] = ZIKV-mCherry secondary qHTS for Zika virus inhibitors (AID 1347158); note: top concentration of the series differs between compounds
In short: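 Vero cells, 5,000/well, plated overnight at 37 °C, then compound added and infected with recombinant ZIKV-mCherry at MOI 1 for 48-72 h. PFA-fixed, Hoechst nuclear stain, high-content imaging; cells with mCherry intensity above 450 RFU scored infected, reported as percent infection.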

[5] = tested on: Zika virus NS2B-NS3 protease (unlinked complex); assay: Primary screen GU Rhodamine qHTS for Zika virus inhibitors: Unlinked NS2B-NS3 protease assay (AID 1347159); note: potency is the fitted concentration of half-maximal effect; nearly all actives have a fitted effect of over 60% in size
In short: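 A qHTS format was used, with compound concentrations ranging up to 114 microM. Each compound was preincubated with 25 nM NS2B-NS3 protease, and the substrate was then added at 1.5 microM. Curves were fitted with a 4-parameter Hill model.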

[6] = tested on: Zika virus NS2B-NS3 protease (linked construct); assay: Primary screen NINDS Rhodamine qHTS for Zika virus inhibitors (AID 1347160); note: nearly all actives have a fitted effect of over 55% in size; note: potency is the fitted concentration of half-maximal effect
In short: (§1)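 Kinetic fluorescence (Ex 480 nm, Em 540 nm) over 15 min with 1.5 microM Rhodamine110 peptide and 25 nM linked protease.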

[7] = Confirmatory screen NINDS Rhodamine qHTS for Zika virus inhibitors (AID 1347161); note: potency is the fitted concentration of half-maximal effect; nearly all actives have a fitted effect of over 60% in size
In short: as §1

[8] = tested on: Zika virus NS2B-NS3 protease (linked); assay: 384 well plate NINDS AMC confirmatory qHTS for Zika virus inhibitors (AID 1347163); note: nearly all actives have a fitted effect of over 50% in size; note: potency is the fitted concentration of half-maximal effect
In short: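 Linked protease 5/30/60 nM final; cpds up to 1 mM final, ~15 min preinc. Substrate Ac-VKTGKR-AMC 30 microM final. RT, dark, 25 min; FI ex 355/em 460; normalized to no-enzyme/no-inhibitor ctrls.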

[9] = tested on: Zika virus NS2B-NS3 protease (linked construct); assay: 384 well plate NINDS Rhodamine confirmatory qHTS for Zika virus inhibitors (AID 1347164);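 note: fluorescence from protease cleavage of Ac-LKRR-rhodamine 110 substrate; nearly all actives have a fitted effect of over 65% in size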; note: potency is the fitted concentration of half-maximal effect
In short: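 Enzyme (final 5/30/60 nM) + cpd (DMSO), ~15 min; add Ac-LKRR-Rd 10 microM final; 25 min RT, dark; FI ex 485/em 538; normalized to no-enzyme, no-inhibitor ctrls; aprotinin intraplate ctrl.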

[10] = Vero cells viability qHTS for Zika virus inhibitors (AID 1347167)
In short: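 Counter-screen for cytotoxicity of hits from NS2B-NS3 protease qHTS. Overnight-attached cells (2.5 x 10^5 cells/mL, DMEM/4% FBS) were dosed in titration, incubated 24 to 48 hours, then assayed by CellTiter Glo.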

[11] = tested on: Zika virus NS2B-NS3 protease (unlinked complex); assay: Confirmatory screen GU AMC qHTS for Zika virus inhibitors (AID 1347153);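 note: enzyme at 25 nM with substrate at 10 µM below its Km of 18.3 µM; potency is the fitted concentration of half-maximal effect; nearly all actives have a fitted effect of over 70% in size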
In short: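 Fluorescence change (ex 340/em 450 nm) over 15 min, ~20% substrate conversion, normalized to no-inhibitor and no-enzyme controls, then Hill-fitted. Unlinked protease at 25 nM; AMC peptide 10 µM.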

Q: For OC[C@@]1(O)CO[C@H](OC[C@H]2O[C@@H](OC(CCCCc3ccc(O)cc3)CCc3ccc(O)cc3)[C@H](O[C@H]3OC[C@](O)(CO)[C@H]3O)[C@@H](O)[C@@H]2O)[C@@H]1O (stereo partly drawn), which Potency [1] is on record?
A: inactive

Q: With O=C(/C=C/c1ccc(O)c(O)c1)O[C@H]1[C@H](OC2CCCCC2O)O[C@H](CO)[C@@H](O)[C@@H]1O (stereo partly drawn) as the compound, how does the Potency [1] read?
A: inactive

Q: For Cc1cc(C)c2nc(-c3ccccn3)cc(C(=O)Nc3ccc(S(=O)(=O)Nc4onc(C)c4C)cc3)c2c1, which Potency [1] is on record?
A: inactive

Q: What about the Potency [2] of the same compound?
A: 22.1 µM (active)

Q: And the Potency [3]?
A: 2.78 µM (active)

Q: And the Potency [4]?
A: inactive

Q: And the Potency [5]?
A: 2 µM (active)

Q: And the Potency [6]?
A: 2.24 µM (active)

Q: What about the Potency [7] of the same compound?
A: 3.12 µM (active)

Q: And the Potency [8]?
A: 5.01 µM (active)

Q: And the Potency [9]?
A: 3.98 µM (active)

Q: What about the outcome [10] of the same compound?
A: inactive

Q: For O=C(O)C1(c2ccc(-c3ccc(Cl)c(Cl)c3)c(F)c2)CC1, which Potency [1] is on record?
A: inactive

Q: What about the Potency [2] of the same compound?
A: 44.1 µM (active)

Q: What about the Potency [11] of the same compound?
A: 44.1 µM (active)

Q: What about the Potency [3] of the same compound?
A: 11.1 µM (active)

Q: And the Potency [5]?
A: 7.94 µM (active)

Q: What about the Potency [6] of the same compound?
A: 8.91 µM (active)

Q: What about the Potency [7] of the same compound?
A: 6.98 µM (active)

Q: And the Potency [8]?
A: 14.1 µM (active)

Q: And the outcome [10]?
A: inactive

Q: What does the source list for C/C=C/C=C/C=C/C(=O)O[C@@H]1[C@@H](OC)C2=C(C(=O)N(C(CCC(=O)O)C(=O)O)C2)[C@@]2(C)CCCC(C)(C)[C@H]12 (stereo partly drawn)?
A: Potency [1]: inactive; Potency [2]: 24.2 µM (active); Potency [11]: 9.61 µM (active); Potency [3]: 4.82 µM (active); Potency [4]: inactive; Potency [5]: 4.47 µM (active); Potency [6]: 7.08 µM (active); Potency [7]: 2.71 µM (active); Potency [8]: 2.24 µM (active); Potency [9]: 15.8 µM (active); outcome [10]: inactive

Q: For C[C@@H]1CC[C@]2(C(=O)O)CC[C@]3(C)C(=CCC4[C@@]5(C)C[C@@H](O)[C@@H](O)C(C)(C)C5CC[C@]43C)C2[C@]1(C)O (stereo partly drawn), which Potency [1] is on record?
A: inactive

Q: For COc1cc(/C=C/c2ccccc2)c(C(=O)O)c(O)c1CC=C(C)C, which Potency [1] is on record?
A: inactive

Q: What about the Potency [2] of the same compound?
A: 34.3 µM (active)

Q: What about the Potency [11] of the same compound?
A: 34.3 µM (active)

Q: And the Potency [3]?
A: 3.06 µM (active)

Q: What about the Potency [5] of the same compound?
A: 4.47 µM (active)

Q: And the Potency [6]?
A: 10 µM (active)

Q: What about the Potency [7] of the same compound?
A: 4.85 µM (active)

Q: What about the outcome [10] of the same compound?
A: inactive

Q: With CC1(C)CC[C@]2(C(=O)O)CC[C@]3(C)C(=CCC4[C@@]5(C)C[C@@H](O)[C@H](O)[C@@](C)(CO)C5CC[C@]43C)C2C1 (stereo partly drawn) as the compound, how does the Potency [1] read?
A: inactive

Q: For Cn1nccc1-c1ccccc1Oc1ccc(S(=O)(=O)Nc2nccs2)cc1C#N, which Potency [1] is on record?
A: inactive

Q: With CC(O)C/C=C/C=C/C(=O)OC1C=C2COC(=O)C2(O)C2(C)CCCC(C)(C)C12 (stereo not drawn) as the compound, how does the Potency [1] read?
A: inactive

Q: Which Potency [1] does the source give for O=C1NC(=O)/C(=C/c2cccc(C(F)(F)F)c2)S1 here?
A: inactive

Q: And the Potency [2]?
A: 17.5 µM (active)

Q: And the Potency [3]?
A: 4.41 µM (active)

Q: And the Potency [5]?
A: 2.51 µM (active)

Q: And the Potency [6]?
A: 3.55 µM (active)

Q: And the Potency [7]?
A: 3.93 µM (active)

Q: What about the Potency [8] of the same compound?
A: 100 µM (active)

Q: What about the Potency [9] of the same compound?
A: 20 µM (active)

Q: For O=C(OC[C@H]1O[C@@H](Oc2ccccc2CO)[C@H](O)[C@@H](O)[C@@H]1O)c1ccccc1, which Potency [1] is on record?
A: inactive

Q: For C[C@]1(O)CC[C@@H]2C(C(=O)O)=CO[C@@H](O[C@@H]3O[C@H](COC(=O)/C=C/c4ccc(O)c(O)c4)[C@@H](O)[C@H](O)[C@H]3O)[C@@H]21, which Potency [1] is on record?
A: inactive

Q: For COc1cc(C)c(C(=O)NC2C(C)OC(OC3CCC(C)C4C3C=C(C)C3/C(C)=C\CC/C(C)=C/C5(C)C=C(C(=O)O)C(C)CC56OC(=O)/C(=C(\O)C34C)C6=O)C(O)C2(C)O)c(O)c1 (stereo not drawn), which outcome [1] is on record?
A: inactive [at 9.29 µM]

Q: What does the source list for COc1ccc(C2C(C(=O)O)C(C(=O)O)C2c2ccc(OC)cc2O[C@@H]2O[C@H](CO)[C@@H](O)[C@H](O)[C@H]2O)c(O[C@@H]2O[C@H](CO)[C@@H](O)[C@H](O)[C@H]2O)c1 (stereo partly drawn)?
A: Potency [1]: inactive; Potency [3]: 9.26 µM (active); Potency [5]: 7.94 µM (active); Potency [6]: inactive; Potency [7]: 11.7 µM (active)

Q: For CCC(C)/C=C(C)/C=C/C1=CC2=C(Cl)C(=O)C(C)(OC(C)=O)C(=O)C2=CN1C(CC(=O)O)C(=O)O (stereo not drawn), which Potency [1] is on record?
A: inactive

Q: With C=C1C2CCC3C(CCC4[C@@]3(C)CCC[C@@]4(C)C(=O)O)(C2)[C@@H]1OC(=O)/C(C)=C\C (stereo partly drawn) as the compound, how does the Potency [1] read?
A: inactive

Q: What about the Potency [2] of the same compound?
A: 21.5 µM (active)

Q: And the Potency [3]?
A: 6.81 µM (active)

Q: What about the Potency [5] of the same compound?
A: 6.31 µM (active)

Q: What about the Potency [6] of the same compound?
A: 10 µM (active)

Q: And the Potency [7]?
A: 6.07 µM (active)

Q: What about the Potency [8] of the same compound?
A: 39.8 µM (active)

Q: What about the Potency [9] of the same compound?
A: 8.91 µM (active)

Q: What about the outcome [10] of the same compound?
A: inactive

Q: Which Potency [1] does the source give for CC(C)c1ccc2c(c1)[C@H](O)CC1[C@@](C)(C(=O)O)CCC[C@]21C (stereo partly drawn) here?
A: inactive

Q: Which outcome [1] does the source give for C=C1CCC2(C(=O)OC3OC(CO)C(O)C(O)C3O)CCC3(C)C(=CCC4C5(C)CCC(OC6OC(CO)C(OC7OC(C)C(O)C(O)C7O)C(OC7OCC(O)C(O)C7O)C6O)C(C)(C)C5CCC43C)C2C1 (stereo not drawn) here?
A: inactive [at 9.29 µM]

Q: With O=C(/C=C/c1ccc(O)cc1)O[C@@H]1C[C@@](O)(C(=O)O)C[C@@H](O)[C@@H]1O as the compound, how does the Potency [1] read?
A: inactive

Q: Which Potency [1] does the source give for Cc1ccc2[nH]c(=O)c(C3=NN(C(=O)CCC(=O)O)C(c4ccc(Br)cc4)C3)c(-c3ccccc3)c2c1 (stereo not drawn) here?
A: inactive

Q: What about the Potency [2] of the same compound?
A: 44.1 µM (active)

Q: And the Potency [11]?
A: 49.4 µM (active)

Q: What about the Potency [3] of the same compound?
A: 3.93 µM (active)

Q: And the Potency [5]?
A: 6.31 µM (active)

Q: What about the Potency [6] of the same compound?
A: 3.16 µM (active)

Q: What about the Potency [7] of the same compound?
A: 3.93 µM (active)

Q: And the Potency [8]?
A: inactive

Q: And the Potency [9]?
A: inactive

Q: What about the outcome [10] of the same compound?
A: inactive
